The full list was thinned out, with hits kept by preference.
MITF inhib: inhibitors of MITF | TRPM1 promoter luciferase, luminescence, 24 h | inhibition, % (test concentration not listed) | 37,000 tested, 0.28% active; in the data active = inhibition above about 85%;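 also: human melanocyte line stably carrying TRPM1 promoter luciferase reporter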
PD-1 reversal: activators reversing PD-1 mediated T-cell inhibition; primary human CD4 T cells, PD-L1 beads, CellTiter-Glo 96 h; activation, % (no concentration beside the values); 29,000 tested, under 10 active; AID 2316; call rule not given here;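 also: 0% = median vehicle wells and 100% = positive control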
U2OS ROS induce: raises reactive oxygen species in U2OS cancer cells. U2OS ROS induction, H2DCF-DA fluorescence. ROS induction (% of piperlongumine), % at 10 µM. 46,000 tested, 2% active; in the data active = ROS induction above about 79%, passing the limit was not always enough;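 also: 0% = DMSO vehicle median and 100% = reference compound median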
NOMO-1 viab: STK33 inhibitor candidate reducing NOMO-1 cell viability; NOMO-1 AML viability, CellTiter-Glo luminescence, 72 h; inhibition, % (test concentration not listed); 37,000 tested, 7.5% active; AID 2330; in the data active = inhibition above about 80%
YB-1 expr inh: YB-1 expression inhibition. delta delta Cp (YB-1 minus CDIP) (test concentration not listed). AID 434959. U2OS, qRT-PCR YB-1 vs CDIP delta delta Cp, 16 h; active compounds read high; zero = DMSO, each unit about twofold. 30,000 tested, 0.37% active;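 active = delta delta Cp rounded down to an integer at or above 3, about 3 SD of DMSO wells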;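 also: higher means less YB-1 transcript or more CDIP transcript relative to DMSO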
* = called active by the depositor; ? = inconclusive; . = no result given; ! = repeats disagree.

SMILES	MITF inhib	PD-1 reversal	U2OS ROS induce	NOMO-1 viab	YB-1 expr inh
C[C@H](CO)N1C[C@H](C)[C@@H](CN(C)Cc2ccc(Oc3ccccc3)cc2)Oc2c(NC(=O)Nc3ccccc3)cccc2C1=O	27	-8	101*	85*	0.089
O=C1O[C@@H](c2ccccc2)[C@@H](c2ccccc2)N2[C@@H](c3ccccc3OCCO)[C@]3(C(=O)Nc4ccccc43)[C@@H](C(=O)N3CCN(c4ncccn4)CC3)[C@H]12	.	.	122*	.	0.33
N#CCCn1c(CC(N)=O)nc2ccccc21	-1	.	.	8	.
COc1ccc(-n2c(=O)c(C#N)cc3c(=O)n4ccccc4nc32)cc1Cl	.	.	24	.	.
C[C@@H]1CN([C@@H](C)CO)C(=O)Cc2cc(NC(=O)Nc3ccccc3)ccc2O[C@@H]1CN(C)Cc1ccc(C(=O)Nc2ccccc2N)cc1	-10	-4	28	124*	-0.14
C[C@@H]1CN([C@@H](C)CO)C(=O)c2cccc(NC(=O)c3cnccn3)c2O[C@@H]1CN(C)Cc1ccc(C(=O)Nc2ccccc2N)cc1	32	-3	6	129*	-0.51
Cc1ccc(S(=O)(=O)N(C)C[C@@H]2Oc3ccc(NC(=O)Nc4ccc(C(F)(F)F)cc4)cc3C(=O)N([C@H](C)CO)C[C@H]2C)cc1	12	-1	0	97*	0.17
Clc1ccc(CO/N=C(\Cn2ccnc2)c2ccc(Cl)cc2Cl)c(Cl)c1	93*	.	35	110*	-0.56
O=C(/C=C/CCc1ccccc1)CCc1ccccc1	1	-3	29	121*	0.16
C[C@@H]1CCCCO[C@@H](CN(C)C(=O)Cc2ccccc2)[C@@H](C)CN([C@H](C)CO)C(=O)c2cc(NC(=O)NC3CCCCC3)ccc2O1	6	0	143*	23	-0.24
CCOC(=O)CSc1nc(Nc2ccc(OC)cc2)c2cnc(N(CC)CC)nc2n1	8	-5	?	120*	0.2
CC1(C)CC[C@]2(C(=O)O)CC[C@]3(C)C(=CCC4[C@@]5(C)CC[C@H](O[C@@H]6O[C@H](C(=O)O)[C@@H](O[C@@H]7OC[C@@H](O)[C@H](O)[C@H]7O)[C@H](O)[C@H]6O)C(C)(C)C5CC[C@]43C)C2C1 (some centres not stated)	13	-9	-32	116*	0.083
COCCOC(=O)N1C(=O)[C@@]2(c3cc(C#CCC(C(=O)OC)C(=O)OC)ccc31)[C@H](C(N)=O)[C@H]1C(=O)O[C@H](c3ccccc3)[C@H](c3ccccc3)N1[C@@H]2c1ccc(OCCO)cc1	.	.	?	.	-0.17
C[C@H](CO)N1C[C@H](C)[C@H](CN(C)C(=O)Nc2ccc(F)cc2)Oc2ncc(-c3ccccc3)cc2C1=O	.	.	42	.	0.11
COC(=O)C1=C(N)OC2=C(C(=O)CC(C)(C)C2)C1c1ccc(C(=O)OC)cc1 (configuration not stated)	-3	1	12	9	0.46
CC1(C)COC(CCC/C=N/NC(=O)c2ccccn2)OC1	.	.	-9	.	-0.27
Cc1ccc(S(=O)(=O)Nc2cccc3c2O[C@@H](CN(C)Cc2ccc(C(=O)Nc4ccccc4N)cc2)[C@H](C)CN([C@H](C)CO)C3=O)cc1	-5	-1	6	72	-0.065
COc1cccc(OC)c1C(=O)NC(=S)Nc1cccc(-c2nn3c(C)nnc3s2)c1	39	-3	-1	122*	.
COc1ccc(CN(C)C[C@H]2Oc3ccc(NC(=O)Nc4ccc(OC)cc4)cc3CC(=O)N([C@@H](C)CO)C[C@H]2C)cc1	7	.	0	1	0.057
O=C(CCCCCC(=O)Nc1ccccc1O)N/N=C/c1cc(Br)cs1	.	.	5	.	0.13
O=c1oc(Cl)c(Cl)c2ccccc12	46	.	45	119*	0.19
CCOc1cc(/C=C2\Sc3ccccc3C2=O)cc(I)c1O	.	.	96*	.	.
O=C1O[C@@H](c2ccccc2)[C@@H](c2ccccc2)N2[C@@H](c3ccccc3OCCO)[C@]3(C(=O)Nc4ccc(C#CCCO)cc43)[C@@H](C(=O)N3CCN(c4ncccn4)CC3)[C@H]12	.	.	94*	.	-0.47
CCOC(=O)CSc1n[nH]c(CN2c3ccccc3Sc3ccccc32)n1	-3	1	-1	117*	-0.13
CCOC(=O)c1ccc(Nc2c(C(=O)OCC)cnc3ccccc23)cc1	.	.	99*	.	.
C[C@H]1CN([C@@H](C)CO)C(=O)c2cc(NC(=O)Nc3ccc4c(c3)OCO4)ccc2O[C@@H]1CN(C)Cc1ccc(C(=O)O)cc1	-2	0	-4	32	-0.59
Oc1ccc(CCCCC(CCc2ccc(O)cc2)O[C@@H]2OC[C@@H](O)[C@H](O)[C@H]2O)cc1 (some centres not stated)	.	.	-8	.	-0.62
COc1cc2nc(N3CCN(C(=O)c4ccco4)CC3)nc(N)c2cc1OC	2	2	-4	95*	0.35

From PubChem
